# Laboratory results taken from PubChem BioAssay (NCI).
# About 83,000 compounds went through this panel and 20% of them were active in at least one assay; those are over-represented in the sample as a whole.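 For each line, cells grew in 96-well plates with the test compound present at a single concentration for 48 hours.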 A number with no mark means an inactive call. Active and inactive are the calls of the source. Rule for the calls: active = growth percent below 10; inactive = the rest.
# Tests used:
# Assay in all cases: NCI-60 one-dose screen, 48 h (100 = growth as untreated, 0 = no growth, -100 = all killed)
# Details in all cases: 10 µM unless noted
# [1] = system: HCT-15 colon
# [2] = system: HT29 colon
# [3] = system: SNB-75 CNS
# [4] = system: SNB-19 CNS
# [5] = system: U251 CNS
# [6] = system: PC-3 prostate
# [7] = system: SK-MEL-5 melanoma
# [8] = system: UACC-62 melanoma
# [9] = system: LOX IMVI melanoma
# [10] = system: SK-MEL-28 melanoma
Compound,growth [1],growth [2],growth [3],growth [4],growth [5],growth [6],growth [7],growth [8],growth [9],growth [10]
COc1cc(/C=C/C(=O)c2ccc(N3CCN(C)CC3)cc2)ccc1F,36.4%,46.5%,58%,66.9%,76.2%,61.5%,95.6%,88.6%,17.8%,98.3%
CCOC(=O)c1c(NC(=O)c2ccc(C(C)(C)C)cc2)sc2cc(OCCN3CCCCC3)ccc12,22.3%,24.3%,94.7%,55.6%,45.3%,76.2%,96.9%,102%,-74.4% (active),104%
O=C(/C=C/Nc1ccc(S(=O)(=O)O)cc1)c1ccc(F)cc1,96.4%,103%,92.4%,93.4%,98%,96.1%,99.2%,93.5%,95.9%,101%
CCNC(=O)Oc1ccc(/C(=C(/C)c2ccc(Cl)cc2)c2ccc(OCCN(C)C)cc2)cc1,47%,15.2%,75.4%,81.1%,58.8%,62.8%,70.7%,86.4%,41.5%,93.4%
C/C(=C(/C)C1CC1CCN(C(=O)c1ccc([N+](=O)[O-])cc1)S(=O)(=O)c1ccc(C)cc1)C1CCCCC1 (stereo not given),98.1%,99.2%,106%,92.5%,94.7%,85.4%,99.4%,79.7%,93.9%,101%
COc1ccc2c(C3=C(c4c[nH]c5ccccc45)C(=O)N(O)C3=O)coc2c1,92.2%,95.4%,105%,95.1%,98%,81.2%,94.5%,80.4%,52.2%,110%
CC[C@]12C=CCN3CC[C@]4(C(=C(C(=O)OC)C1)Nc1cc5c(cc14)[C@@H]1[C@H](O5)[C@@H](O)[C@@]4(CC)CC(C(=O)OC)=C5Nc6cc(OC)ccc6[C@@]56CCN1[C@@H]46)[C@@H]32,-19.9% (active),2.83% (active),21.1%,3.1% (active),3.18% (active),9.02% (active),-2.36% (active),8.98% (active),-85.9% (active),1.92% (active)
O=C(Nc1cccc(-c2nc(-c3ccc(NC(=O)c4cccs4)cc3Cl)no2)c1)Nc1ccc(NC(=O)C2CC2)c(C(F)(F)F)c1,0.554% (active),-11.2% (active),-66.4% (active),-17.7% (active),-49.7% (active),-56.3% (active),-90.7% (active),-73.8% (active),-87.1% (active),-83.3% (active)
NC(=O)c1c(NC(=O)c2cccc(C(F)(F)F)c2F)sc2c1CCC(=O)C2,7.63% (active),8.55% (active),40.2%,18%,15.9%,17.9%,-3.83% (active),11.1%,19.2%,33.9%
CC1(C)CC[C@]2(C(=O)N3CCCNCC3)CC[C@]3(C)C(=CC[C@@H]4[C@@]5(C)CCC(=O)C(C)(C)[C@@H]5CC[C@]43C)[C@H]2C1,103%,102%,124%,98%,100%,88.2%,102%,89.6%,97.2%,104%
Oc1ccccc1/C=N/Nc1nc(N/N=C/c2ccccc2O)nc(N2CCOCC2)n1,3.87% (active),34.2%,-4.09% (active),41.7%,22%,24.1%,65.8%,88.8%,4.04% (active),28%
COc1ccc(C2CC(c3ccc(Nc4nc(NCCO)nc(Nc5ccc(Cl)cc5)n4)cc3)=Nc3c(N)nc(N)nc3N2)cc1 (stereo not given),14.1%,54.8%,117%,76.8%,66.4%,63.1%,59.8%,107%,12.9%,119%
CSc1nccc(-c2c(-c3ccc(F)c(OCc4ccc(F)cc4)c3)nc3sccn23)n1,64.6%,67.8%,113%,72.6%,60.2%,55.2%,19.2%,38%,74%,87.5%
COc1ccc([C@H]2[C@H](O)C(=O)N2c2cc(OC)c(OC)c(OC)c2)cc1O,1.4% (active),-18.4% (active),45.3%,29%,1.09% (active),8.59% (active),0.345% (active),27.9%,17.1%,62%
COc1cc2c3c(n(CCCN4CCCC4)c(=O)c2cc1OC)-c1cc2c(cc1C3=O)OCO2,-61.7% (active),-76% (active),-74.6% (active),-48.9% (active),-96.2% (active),-64.5% (active),87.5%,73.9%,-80.1% (active),-74.1% (active)
N/C(=N\OC(=O)CSc1nc2ccccc2s1)c1ccc(Cl)cc1,101%,103%,88.7%,99.4%,96.8%,99.9%,100%,87.8%,99.7%,106%
COc1ccc(Cn2cc3c(c2-c2cc(OC)c(OC)c(OC)c2)CCCc2cnoc2-3)cc1N,26.8%,14.6%,-14.5% (active),28.7%,32.6%,35.5%,23.1%,41.5%,45.1%,65.9%
CCOC(=O)C1=C(C)Nc2nc3ccccc3n2C1c1ccccc1 (stereo not given),90.8%,97.9%,99.1%,97.8%,101%,97.7%,99.3%,85.7%,90.4%,109%
COc1cc(C2=NN(C(C)=O)C(c3ccc(N4CCOCC4)cc3)C2)cc(OC)c1OC (stereo not given),107%,109%,96%,98.6%,104%,106%,97.7%,87.8%,98.1%,104%
CCc1ccc(NC(=O)N[C@@H](Cc2cccc(F)c2)C(=O)N[C@@H]2C(=O)N3CCC[C@H]3C(=O)N3CCCC[C@H]3C(=O)N[C@@H](CO)C(=O)N3C[C@H](C)C[C@H]3C(=O)O[C@H]2C)c(F)c1,15.1%,36.1%,26.4%,28.1%,30.9%,17.5%,0.508% (active),27.2%,24.9%,44.6%
C[C@@H]1C[C@H]2C(=O)OCC(NC(=O)[C@H](Cc3cc(F)cc(F)c3)NC(=O)Nc3ccc(Cl)cc3F)C(=O)N3CCC[C@H]3C(=O)N3CCCC[C@H]3C(=O)N[C@@H](C)C(=O)N2C1 (stereo not given in full),11.1%,15.6%,46.8%,24.4%,28.8%,17.3%,-12.3% (active),26.7%,4.29% (active),39.7%
c1ccc(-c2c(-c3ccccc3)[n+](Cc3ccc4ccccc4c3)c(-c3ccccc3)n2Cc2ccc3ccccc3c2)cc1,-81.7% (active),-70.1% (active),-78.4% (active),-94.9% (active),-78.8% (active),-87.3% (active),-99.1% (active),-88.6% (active),-89.8% (active),-93.3% (active)
COc1ccc(-c2ccnc3c(C#N)c(Nc4ccccc4)nn23)cc1OC,88.8%,90%,51.4%,95.1%,87.7%,89.2%,74.2%,85.3%,90.9%,90.7%
COc1ccc2c(c1)c(-c1nnc(N)nc1-c1cn(C)c3ccccc13)cn2C,87%,96%,42.9%,93.2%,102%,88.8%,97.8%,79%,90.8%,97.3%
COc1ccc(C(=O)c2c(N)c(C#N)cn2-c2cccc(OC)c2)cc1,19.8%,7.88% (active),-23.4% (active),26.8%,33.8%,33.9%,35.1%,18.8%,37.9%,45.8%
COc1ccc(NC2=C(Cl)C(=O)C(C)=C(C)C2=O)cc1,94.8%,106%,71.7%,95.2%,88.6%,74.7%,97.7%,91%,65.8%,103%
